Screening results (PubChem BioAssay)
HIF-2a inh: blocks HIF-2a reporter activity | 786-0 RCC cells HIF-2a reporter, luciferase luminescence, overnight | inhibition, % at 18.8 µM | actives 0.72% (n = 360,000) | AID 624352;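 active means inhibition of the luminescence signal of 40% or more relative to plate controls, in a single-dose primary screen at 18.75 µM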
KKLEB tox: counter-screen for CF NF-kB inhibitors: cytotoxicity. actives 0.36% (n = 360,000). KKLEB CF airway cells viability, ATPlite luminescence, overnight; stronger effect = lower value; cells stimulated with P. aeruginosa culture filtrate. activity change (cytotoxicity), % at 5 µM. AID 602141;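 active means corrected activity change at or below -50% at 5 µM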
TWEAK-Fn14 inh: blocks TWEAK-Fn14 interaction in a reporter cell assay; TWEAK-stimulated Fn14 reporter cells, luciferase luminescence, 8 h; inhibition, % at 10 µM; actives 2% (n = 360,000); AID 1159606; in the data active means inhibition above about 50%
iPSC survival up: increases survival of single human iPS cells. hiPSC single-cell survival, ATPlite luminescence; 100% = ROCK inhibitor wells, 0% = DMSO. survival enhancement, % at 20 µM. actives 0.044% (n = 360,000); in the data active means survival enhancement above about 18%;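 further: cells exposed to compounds for 16 hours before the ATP read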
LGR2 antag: Drosophila LGR2 receptor signaling inhibition | HEK293 LGR2, CRE-luciferase, bursicon-stimulated, 4 h | inhibition, % at 9.99 µM | actives 0.35% (n = 380,000) | AID 720647;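 active means drop in luminescence signal, shown as inhibition above about 50% in the replicate tests, limit read from the data, passing the limit was not always enough; inconclusive means probably only some replicates passing the limit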;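 further: agonist challenge used bursicon conditioned medium at about half maximal strength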
CF NFkB block: inhibitors of cystic fibrosis induced NF-kB. inhibition, % at 5 µM. KKLEB NF-kB-GFP reporter, PAF-induced, GFP fluorescence overnight. actives 0.86% (n = 360,000);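 active means at least 50% inhibition at 5 µM, scaled per plate between neutral and stimulator controls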;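 further: PAF is a Pseudomonas aeruginosa culture filtrate used as stimulus; plate controls were PAF-stimulated DMSO wells for no effect and unstimulated DMSO wells for full effect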
Starred values were filed as active, the others as inactive; ? = inconclusive; · = no result given. Compounds with a hit are over-represented: about 2.3% of the library has one in this group of screens.

SMILES	HIF-2a inh	KKLEB tox	TWEAK-Fn14 inh	iPSC survival up	LGR2 antag	CF NFkB block
C[C@@H]1CN([C@H](C)CO)C(=O)c2cc(NC(=O)Nc3cccc4ccccc34)ccc2O[C@@H](C)CCCCO[C@H]1CN(C)Cc1ccc(C(=O)O)cc1	·	·	·	·	18.6	·
Cc1ccc(NC(=O)c2cc(-c3cc(Cl)ccc3C)n[nH]2)cc1NS(C)(=O)=O	-11.9	-5.3	64.5*	-3.3	-28.3	5.9
Cc1nc2c(-c3ccc(Cl)cc3)cnn2c(N)c1-c1ccc(F)cc1	10.0	-23.8	94.5*	-0.6	2.7	8.2
O=C1CCCC2=C1C1(CCCC1)N=C(Nc1nc3ccccc3o1)N2	-45.0	-6.2	-0.4	1.7	-3.3	-4.5
COC(=O)c1sccc1NC(=O)Nc1ccc(C(C)=O)cc1	-62.1	8.5	59.1*	0.6	-52.8	-16.3
COc1cccc(C(=O)Oc2c(Br)cc(Br)cc2/C=N/NC(=O)c2cc(C)[nH]n2)c1	6.8	15.6	51.7*	1.4	21.3	-5.3
COc1ccccc1S(=O)(=O)N[C@@H]1C=C[C@H](CC(=O)N2CCCCC2)O[C@@H]1CO	·	·	·	·	11.9	·
Cc1ccc(OCC(=O)NC(=S)Nc2ccccn2)c(Br)c1	21.9	-17.3	91.4*	-0.5	71.4*	-23.1
Cc1ccc(S(=O)(=O)N(C)C[C@@H]2OCCCC[C@H](C)Oc3ccc(NC(=O)NC(C)C)cc3C(=O)N([C@H](C)CO)C[C@H]2C)cc1	·	·	·	·	-8.0	·
COc1cccc2cc(S(=O)(=O)c3ccccc3)c(=Nc3ccc4c(c3)OCCO4)oc12	13.1	-11.0	77.6*	-0.6	0.0	18.3
CCOc1ccc(NC(=O)CN2CCN(C(=O)C3CCCO3)CC2)cc1 (configuration not stated)	11.3	5.0	92.8*	-0.3	8.4	-23.5
O=C(NOCc1ccccc1)c1ccc(Cl)cc1Cl	-50.1	0.1	82.5*	-0.2	82.0*	0.8
CCOc1ccc2nc(COC(=O)c3ccncc3)c(C(=O)c3ccccc3)[n+]([O-])c2c1	-125.1	6.5	52.0*	0.3	-47.2	-9.7
Cc1ccc(-c2cnc3c(c2)C(=O)N([C@H](C)CO)C[C@H](C)[C@H](CN(C)Cc2ccccc2C(=O)O)O3)cc1	·	·	·	·	5.1	·
Cc1ccc2c(c1)COc1c3ccc(C(=O)N[C@@H](CO)C(C)C)cc3nn1-2	-235.1	3.3	-2.5	-2.4	-68.0	0.3
O=S(=O)(Nc1nc2ccccc2nc1Nc1ccc2c(c1)OCO2)c1ccc(F)cc1	-5.7	-48.3	60.5*	-0.7	41.7	48.3
CCc1ccn2cc(-c3cc(-c4ccccc4)no3)nc2c1	63.9*	-51.9*	105.7*	-1.0	102.9*	-27.1
C[C@@H]1CN([C@H](C)CO)C(=O)c2cc(NC(=O)CCC(F)(F)F)ccc2O[C@@H](C)CCCCO[C@@H]1CN(C)C	·	·	·	·	1.1	·
CC(=O)c1ccc(N/N=C(/C(N)=O)C2=NC(C)(C)Cc3ccccc32)cc1	31.3	-15.9	44.2	-1.4	24.2	26.2
CC(=O)N(C)C[C@H]1Oc2cc(-c3ccccc3F)ccc2S(=O)(=O)N([C@@H](C)CO)C[C@H]1C	·	·	·	·	24.7	·
Cc1noc(C)c1NC(=O)Nc1ccc2c(c1)C(=O)N([C@H](C)CO)C[C@H](C)[C@@H](CN(C)C(=O)NC(C)C)OCCCC[C@H](C)O2	·	·	·	·	31.5	·
C[C@@H]1CN([C@H](C)CO)C(=O)Cc2cc(NC(=O)Nc3cccc4ccccc34)ccc2O[C@@H]1CN(C)S(=O)(=O)c1ccc(Cl)cc1	·	·	·	·	6.4	·
Cc1cc(C)n(-c2ccc(C(=O)Nc3ccc(S(=O)(=O)NCc4ccco4)cc3)cc2)n1	8.8	8.2	59.3*	-3.8	·	-6.7
CC(C)(C)OC(=O)NCc1ccc(NC(=O)c2nc[nH]c2C(=O)NCCCCCCNC(=O)c2[nH]cnc2C(=O)Nc2ccc(CNC(=O)OC(C)(C)C)cc2)cc1	13.0	-83.2*	-18.5	3.2	·	87.9*
Cc1ccc(OCCN2CCN(c3nc(NCc4ccco4)c4ccccc4n3)CC2)cc1	5.0	-31.0	-31.9	23.9*	10.2	20.5
SMILES	HIF-2a inh	KKLEB tox	TWEAK-Fn14 inh	iPSC survival up	LGR2 antag	CF NFkB block
O=C(NC1CCN(S(=O)(=O)c2cccc([N+](=O)[O-])c2)CC1)C1CCCCC1	6.3	-8.8	4.1	-0.3	-7.1	7.6
O=C1CCCC2=C1C1(CCCC1)N=C(Nc1nc3cc(-c4ccccc4)ccc3o1)N2	-81.3	-13.0	64.3*	-1.8	-20.3	35.4
CCN1C(=O)N(CC)c2cccc3cccc1c23	11.8	3.7	91.5*	0.1	-6.1	-1.3
COc1ccc(CCN2C(=O)CSC2=Nc2ccc(C(C)C)cc2)cc1OC	9.4	-19.5	57.6*	0.3	1.4	11.0
CCOc1ccc(S(=O)(=O)N(C)c2ccc(OCC(=O)Nc3nc4ccccc4s3)cc2)cc1	10.8	5.7	74.0*	-2.5	-8.9	-11.9
O=C(Nc1ccc(-c2csc(Nc3ccccc3)n2)cc1)c1cc([N+](=O)[O-])cc(C(F)(F)F)c1	-17.2	12.1	66.3*	3.0	-20.7	4.1
Cc1ccc(C)c(N2CCN(C(=O)CCS(=O)(=O)c3ccc4c(c3)NC(=O)C(C)S4)CC2)c1 (configuration not stated)	3.5	9.2	71.8*	-0.5	17.1	8.7
CC(=O)Nc1ccc(NC2=C/C(=N/S(=O)(=O)c3cccs3)c3ccccc3C2=O)cc1	18.5	-32.3	98.9*	-0.6	97.8*	80.8*
COc1ccc(-c2csc3ncnc(N4CCN(c5cccc(OC)c5)CC4)c23)cc1	9.8	3.8	54.2*	0.3	-9.0	44.5
OCCNc1ncnc2ccc(Br)cc12	23.7	0.9	34.7	-2.0	21.6	21.7
COC(=O)C1=C(C)N(Cc2cccc(C(F)(F)F)c2)C(=NCc2ccc(C(F)(F)F)cc2)NC1c1ccccc1 (configuration not stated)	·	·	·	·	14.8	·
CCc1cc2c(SCC(=O)Nc3ccc(NC(C)=O)cc3)ncnc2s1	-10.8	-0.7	-17.7	0.0	2.9	11.1
Cc1ccc(C)c(NC(=O)c2cccc(Oc3ccc([N+](=O)[O-])cc3Cl)c2)c1	-5.5	-11.6	36.8	3.3	-3.4	15.3
CC(=O)c1ccc(NC(=O)Nc2ccncc2)cc1	-81.1	9.9	57.6*	-0.6	-11.7	2.5
CC(C)c1nnc(NC(=O)c2sc3ccccc3c2Cl)s1	-227.7	0.0	-19.6	-1.7	·	-22.9
CO[C@@H]1CN(C)C(=O)c2ccc(NC(=O)Cc3ccccc3)cc2OC[C@@H](C)NC[C@@H]1C	·	·	·	·	6.3	·
Cc1noc(C)c1NC(=O)Nc1ccc2c(c1)C(=O)N([C@H](C)CO)C[C@@H](C)[C@H](CN(C)Cc1ccncc1)OCCCC[C@H](C)O2	·	·	·	·	16.0	·
COc1ccccc1CNC(=O)c1oc2ccc(S(=O)(=O)N3CCCC3)cc2c1C	18.8	-11.5	23.6	2.3	·	24.6
CCNC(=O)[C@H]1[C@H](CO)[C@H]2Cn3c(ccc(-c4ccccc4)c3=O)[C@@H]1N2C(=O)C1CC1	·	·	·	·	6.5	·
CCCNC(=O)N1CCC2(CC1)CN(C(C)=O)[C@H](CO)c1c2c2ccc(OC)cc2n1C	·	·	·	·	-6.3	·
O=C(CSc1nnc(SCc2ccccc2)s1)N/N=C/c1ccc(C(=O)O)cc1	2.1	7.8	6.9	-0.5	14.8	-7.9
CCCCN1C(=O)c2ccc(C(=O)Nc3ccc(C)c(S(=O)(=O)N(C)C)c3)cc2C1=O	16.3	24.3	91.0*	5.0	?	-19.5
O=C(Nc1nccs1)c1sc2cc(Cl)ccc2c1Cl	-108.2	-12.2	101.5*	-0.2	·	-19.0
Cc1ccc2c(c1)-c1cc(C)ccc1C2=O	-17.2	4.7	63.5*	-2.9	-3.0	11.0
